The list is not random: actives were taken first. Their share in the collection is about 11%.
ALDH1A1 block = ALDH1A1 (human) enzyme inhibition; P00352; Purified ALDH1A1, NADH fluorescence, propionaldehyde substrate; Potency, µM (series often up to 75.3 µM), for inactives: at the top dose activity, negative = inhibition, usual class: inhibitors; hit rate 7.3% among 220,000;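 note: potency is the fitted concentration of half-maximal effect; plate controls were no enzyme wells and a reference inhibitor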
Target sequence (P00352 whole entry, looked up): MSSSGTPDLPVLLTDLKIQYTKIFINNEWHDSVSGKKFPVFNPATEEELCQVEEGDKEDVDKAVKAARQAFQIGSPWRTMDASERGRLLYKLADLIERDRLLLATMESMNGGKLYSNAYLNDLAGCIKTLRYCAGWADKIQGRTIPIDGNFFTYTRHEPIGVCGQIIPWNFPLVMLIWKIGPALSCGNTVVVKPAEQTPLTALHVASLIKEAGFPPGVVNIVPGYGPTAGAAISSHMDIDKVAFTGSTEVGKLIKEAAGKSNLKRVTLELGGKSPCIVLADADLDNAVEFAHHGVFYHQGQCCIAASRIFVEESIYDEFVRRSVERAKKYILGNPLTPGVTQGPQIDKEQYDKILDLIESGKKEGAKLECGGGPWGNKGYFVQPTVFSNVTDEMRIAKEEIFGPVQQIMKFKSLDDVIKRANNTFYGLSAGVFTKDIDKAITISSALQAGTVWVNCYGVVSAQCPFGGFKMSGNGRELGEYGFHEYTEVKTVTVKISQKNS
JMJD2E inh = inhibitors of human JMJD2E histone demethylase. hit rate 1.6% among 230,000. JMJD2E catalytic domain, FDH-coupled NADH fluorescence (FDH is formaldehyde dehydrogenase). B2RXH2. Potency, µM (doses to about 57.1 µM), for inactives: top-dose activity change, negative = inhibition, usual class: inhibitors. AID 2147;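 note: potency is the fitted concentration of half-maximal effect; 0% = wells with enzyme and -100% = buffer wells without enzyme; nearly all actives have a fitted effect of over 50% in size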
PNC assembly inh = blocks assembly of the perinucleolar compartment; PC3M PTB-GFP, PNC prevalence imaging, 16 h; stronger effect = lower value; hit rate 3.1% among 140,000; activity change (PNC), negative = inhibition, % at 10 µM;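 active = readout at or below -70, meaning at least 70% loss of cells showing the perinucleolar compartment, a nuclear body marking cancer cells; inconclusive = readout between -30 and a set limit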;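 note: plate controls were DMSO wells for no effect and camptothecin positive control wells for full effect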
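Read-out is percentage of cells bearing a perinucleolar compartment, from automated 20x imaging of fixed, Hoechst-stained PC3M PTB-GFP cells. Cells were seeded 4 h, then exposed 16 h to compound (23 nl of library stock) in duplicate plates.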
HPGD block = inhibitors of human 15-hydroxyprostaglandin dehydrogenase (HPGD); AID 894; hit rate 4.3% among 150,000; Potency, µM, inactives show at the highest dose activity change, negative = inhibition, hits mostly inhibitors; purified HPGD, NADH fluorescence kinetic, PGE2 substrate; note: potency is the fitted concentration of half-maximal effect
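20 nM HPGD preincubated 15 min at room temperature with compound in 50 mM Tris-HCl pH 8, 0.01% Tween 20. Started with 1 mM NAD+ and 30 uM prostaglandin E2; NADH fluorescence (360/450 nm) read 5 times over 30-s intervals, last minus first.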
Numbers without * were called inactive; u = inconclusive; x = no result given; ! = not confirmed by another sample; [ ] = dose if it differs, or a comment. Unless noted, calls come from the whole dose curve; as a rule, active = well fitted inhibition curve with a large enough effect (not every such curve was filed as active); inconclusive = small, poorly fitted or top-dose-only effect, or another doubt; inactive = no such curve, though single readings can be large or run the other way. Unless noted, % is set by controls: 0 for no effect and ±100 for the full control effect.

SMILES | ALDH1A1 block | JMJD2E inh | PNC assembly inh | HPGD block
COC(=O)[C@@]1(Cc2ccc(F)cc2)[C@H]2c3cc(C(=O)N(C)C)n(Cc4ccc(C(F)(F)F)nc4)c3C[C@H]2CN1C(=O)c1ccccc1 | -1% | -14% | x | -14%
O=C(Oc1ccc(C(=S)N2CCOCC2)cc1Br)c1cc(Cl)ccc1Cl | 3% | 3% | -12 | -9%
Oc1ccc2cc(SSc3ccc4cc(O)ccc4c3)ccc2c1 | -44% | x | x | -25%
CC(=O)NC(=S)Nc1ccc(N2CCOCC2)c(S(=O)(=O)Nc2cc(Cl)ccc2Cl)c1 | 0.35µM* | 6% | x | x
CCOC(=O)C1CCN(c2nc3ccccc3nc2C(C#N)C(=O)NCCc2ccccc2)CC1 (stereo not given) | u | -26% | 22 | 18µM*
Cn1cccc1C(=O)N1CCC2(CCCN(Cc3ccncc3)C2)CC1 | u | x | x | -10%
c1ccc(OCc2nnc3sc(C4COc5ccccc5O4)nn23)cc1 (stereo not given) | 10µM* | 3% | 3 | 7.1µM*
O=C(CN1C(=O)NC2(CCSC2)C1=O)N1CCN(c2ccc(F)cc2)CC1 (stereo not given) | 20µM* | 2% | -21 | -3%
Cc1[nH]c2ccccc2c1C(=O)CSC(=S)N1CCCCC1 | u | -1% | 2 | 25µM*
O=C(SCc1cccc2ccccc12)c1ccc(Cl)cc1 | -3%[13.5 µM] | x | x | -8%
COc1ccccc1OCC(=O)Nc1ccc(N2CCCCC2)cc1 | -13% | -9% | x | x
Cc1ccccc1Nc1nc(CSc2nnnn2-c2ccccc2)cs1 | 7.9µM* | 4% | 32 | u
COc1ccc(C(=O)COC(=O)C(CCCCN2C(=O)C3C4C=CC(C4)C3C2=O)N2C(=O)C3C4C=CC(C4)C3C2=O)cc1 (stereo not given) | 10µM* | -4% | 5 | -2%
Cc1ccc(C)n1-c1ccc(N2CCOCC2)cc1 | 7.1µM* | u | 26 | -25%
COc1ccc(OCCCC(=O)NCc2ccco2)cc1 | 1% | 3% | 24 | u
COc1ccccc1OCCSc1nnnn1-c1ccc(C)cc1 | -15% | 2% | u | -14%
CCOC(=O)CSc1nc2nc(C)cc(C)n2n1 | -2% | -10% | 28 | -5%
CC(=O)n1cc([C@@H]2C=C(C(=O)NCc3ccccc3)O[C@H](OCCCCO)C2)c2ccccc21 | -2% | 16µM* | x | x
c1ccc(N/N=C(\Cc2nc3ccccc3[nH]2)c2ccccc2)cc1 | 28µM* | u | 8 | u
CC=C1C2C=C(C)CC1(N)c1ccc(=O)[nH]c1C2 (stereo not given) | -2% | x | x | x
Cc1ccc(N2C(=O)CC(N(O)C3CC(=O)N(c4ccc(C)cc4)C3=O)C2=O)cc1 (stereo not given) | 2.8µM* | -6% | 0 | 32µM*
O=C(O)C1Nc2c(O)cc(Cl)c([N+](=O)[O-])c2C2C=CCC12 (stereo not given) | 13µM* | 7.9µM* | x | x
CCOC(=O)c1c(C)[nH]c(C)c1C(=O)COC(=O)c1ccc(OC)c(OC)c1 | 4% | -1% | x | x
CCOc1ccc(N2C(=O)CC(SCC(=O)O)C2=O)cc1 (stereo not given) | u | -1% | x | x
Cc1cc(=O)n(CCO)c(O)c1C#N | -5% | u | u | -25%
SMILES | ALDH1A1 block | JMJD2E inh | PNC assembly inh | HPGD block
COc1ccccc1N1CCN(C(CNS(=O)(=O)c2ccc(C)cc2)c2cccnc2)CC1 (stereo not given) | u | -12% | -82* | -1%
Cc1ccc(NC(=O)Cn2c(O)c(N=NC(=O)c3cc4ccccc4cc3O)c3ccccc32)cc1 | u | -2% | 30 | -17%
COC(=O)NNC(=S)Nc1cc(OC)ccc1OC | 25µM* | -9% | 17 | u
CC(=O)OCC1=C(C(=O)O)N2C(=O)[C@@H](NC(=O)CSc3ccncc3)[C@@H]2SC1 | 2%[20.9 µM] | 4%[25.5 µM] | x | -3%
COc1cccc([C@@H]2Oc3ccc(OC)cc3/C(=N/O[C@@H](C)c3cn([C@H]4COC[C@H]4O)nn3)[C@@H]2O)c1 | 0%[13.5 µM] | x | x | x
N#Cc1c(NC(=O)CSc2nc(N)cc(=O)[nH]2)sc2c1CCCC2 | 1% | -33% | x | x
CC(=O)O[C@]1(C)N=NC2(CCCCC2)O1 | -1%[13.5 µM] | x | x | -3%
Clc1ccccc1-c1nnc2sc(-c3cccs3)nn12 | 14µM* | -9% | -27 | 28µM*
Cc1[nH]n(-c2ccc(F)cc2)c(=O)c1/C=N/c1sc2c(c1C#N)CCCC2 | u | -6% | 57 | -17%
CC(C)(C)NC(=O)CSc1nnc(NC(=O)c2ccccc2Cl)s1 | -5% | -8% | x | x
CCOC(=O)c1cnc(SC2CC(=O)N(c3cccc(OC)c3)C2=O)nc1N (stereo not given) | -1% | -3% | u | x
CN(C)CCCN1c2ccccc2Sc2ccc(Cl)cc21 | 0% | -16% | -110*! | -4%
COc1ccc(NC(=O)CC(=O)Nc2ccc(OC)cc2OC)c(OC)c1 | 27% | 4% | -127* | 2%
COc1cc(C(=O)N2CCN(c3ccccc3)CC2)c([N+](=O)[O-])cc1OC | -5% | u | x | x
COc1ccccc1NC(=S)N1CCN(c2ccccn2)CC1 | u | 1% | u | -29%
CCOC(=O)c1c(NC(=O)OC)sc(C(=O)N(CC)CC)c1C | u | 1% | 1 | 28µM*
COc1cc2c(cc1NC(=O)COC(=O)CNS(=O)(=O)c1ccc(C)cc1)oc1ccccc12 | 2% | -4% | -28 | u
COCCn1c(C)cc(/C=C2/NC(=O)N(c3ccc(Cl)cc3)C2=O)c1C | -7% | u | -114* | -21%
COC(=O)C1CCN(CC(=O)Nc2sc3c(c2C#N)CCC3)CC1 | -6% | -6% | 59 | -17%
O=C(c1ccco1)N(Cc1cccc([N+](=O)[O-])c1)c1ccc(Br)cc1 | 22µM* | -1% | x | x
O=C(O)c1cnc(-c2ccccc2)nc1Sc1ccccc1 | -2% | 1% | 67 | 14µM*
O=[N+]([O-])c1ccc(Cl)c2c1C1C=CCC1C(c1ccccn1)N2 (stereo not given) | u | -21% | x | x
CC(C)OC(=O)CSc1n[nH]c(-c2cccnc2)n1 | -9% | -2% | -7 | 16µM*
Cc1ccc(C(=O)COC(=O)CN2C(=O)C3C4CCC(C4)C3C2=O)cc1[N+](=O)[O-] (stereo not given) | 20µM* | -10% | 45 | x
O=C(COC(=O)c1cnccn1)c1ccc(OC(=O)c2ccccc2)cc1 | 4% | 6% | -126* | -6%
O=C(c1ccc(C(=O)N2CCCCCC2)cc1)N1CCCCCC1 | 18µM* | 1% | 63 | 7.9µM*
COC(=O)c1ccccc1C(=O)c1ccc2c(c1)NC(=O)CO2 | -6% | 8% | x | x
COc1ccc(N(C)S(=O)(=O)c2cccc(C(=O)N(C)Cc3ccc(C)o3)c2)cc1 | 10µM* | -2% | x | x
C[C@@H]1/C(=N/O)CC2C[C@@H]1C2(C)C | 11µM* | 7% | x | -5%
CCN1/C(=C/c2ccc3cc(C)ccc3[n+]2CC)Sc2cc(C)c(C)cc21 | -6% | u | x | x
